Assay results taken from PubChem BioAssay (NCI).
Compounds without any hit were thinned out: in the full panel of roughly 79,000, 15% have a hit. Calls of active or inactive are those of the source. No stated cut-off is given here; in the data, active means growth inhibition above about 70%; inactive means the rest.

How the values were obtained:
[1] = NCI Yeast Anticancer Drug Screen. Data for the mlh1 strain (AID 171);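 further: 0% = growth of vehicle-treated control cultures of the same strain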; details: S. cerevisiae mlh1 strain growth inhibition, hits give high values
In short: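 Compounds are applied to a genetically altered yeast strain, and its growth is compared with that of vehicle-treated cultures to give percent inhibition.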

[2] = NCI Yeast Anticancer Drug Screen. Data for the sgs1 strain (AID 173);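 further: 0% = growth of vehicle-only control cultures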; details: S. cerevisiae sgs1 mutant, hits give high values
In short: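 Compounds applied to genetically altered yeast; growth compared with vehicle-treated cultures to give % inhibition.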

[3] = NCI Yeast Anticancer Drug Screen. Data for the mlh1 rad18 strain (AID 175); details: S. cerevisiae mlh1 rad18 strain growth inhibition, hits give high values
In short: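 Cells of a genetically altered yeast strain, deficient in DNA damage repair, were treated with compound. Their growth was then compared with that of vehicle-treated cultures to give inhibition.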

[4] = NCI Yeast Anticancer Drug Screen. Data for the rad18 strain (AID 177); details: S. cerevisiae rad18 mutant growth inhibition, hits give high values
In short: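 Compounds are applied to a repair-deficient yeast strain, and growth is compared with that of vehicle-treated cultures to give percent inhibition.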

[5] = NCI Yeast Anticancer Drug Screen. Data for the rad52 strain (AID 147);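 further: 0% = growth of vehicle-treated control cultures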; details: S. cerevisiae rad52 mutant growth inhibition, hits give high values
In short: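 DNA repair-defective yeast; compound exposure; growth scored against vehicle controls.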

[6] = NCI Yeast Anticancer Drug Screen. Data for the wt1 strain (AID 149);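 further: 0% = growth of vehicle-treated wt1 cultures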; details: S. cerevisiae wt1 strain (SPY 50644) growth inhibition, hits give high values
In short: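 wt1 yeast, compound-treated; % growth inhibition vs vehicle control.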

[7] = NCI Yeast Anticancer Drug Screen. Data for the rad50EPP+ strain (AID 151);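 further: 0% = growth of vehicle-treated control cultures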; details: S. cerevisiae rad50 mutant strain, hits give high values
In short: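 rad50EPP+ yeast treated with test compounds. Readout: growth vs vehicle control.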

[8] = NCI Yeast Anticancer Drug Screen. Data for the rad50 strain (AID 155);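 further: 0% = growth of vehicle-only cultures of the same strain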; details: S. cerevisiae rad50 strain growth inhibition, hits give high values
In short: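 Genetically altered yeast (DNA repair pathway); compound treatment; growth inhibition vs vehicle ctrl.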

[9] = NCI Yeast Anticancer Drug Screen. Data for the mec2-1 strain (AID 157); details: S. cerevisiae mec2-1 strain, hits give high values
In short: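 Growth inhibition is read against vehicle-treated controls after compound exposure of the mec2-1 yeast strain, which is defective in DNA damage repair or cell cycle control.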

[10] = NCI Yeast Anticancer Drug Screen. Data for the rad14 strain (AID 159);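 further: 0% = growth of vehicle-treated control cultures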; details: S. cerevisiae rad14 strain growth inhibition, hits give high values
In short: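 Test compounds were applied to a repair-deficient yeast strain. Its growth was then compared with that of cultures given vehicle alone, and inhibition was expressed relative to those controls.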

[11] = NCI Yeast Anticancer Drug Screen. Data for the sgs1 mgt1 strain (AID 161);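 further: 0% = growth of cultures given vehicle only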; details: S. cerevisiae sgs1 mgt1 strain, hits give high values
In short: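 Percent growth inhibition was derived by comparing compound-exposed mutant yeast with vehicle-exposed cultures. The strain carries alterations in DNA damage repair.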

[12] = NCI Yeast Anticancer Drug Screen. Data for the CLN2oe strain (AID 163);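 further: 0% = growth of vehicle-only control cultures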; details: S. cerevisiae CLN2oe strain, hits give high values
In short: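 Compound-treated yeast; growth vs vehicle ctrl = % inhibition. Genetically altered strain (cell-cycle control).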

[13] = NCI Yeast Anticancer Drug Screen. Data for the cln2 rad14 strain (AID 165);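 further: 0% = growth equal to vehicle treated cultures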; details: S. cerevisiae cln2 rad14 strain, hits give high values
In short: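 Growth inhibition, relative to vehicle-treated controls, is the read-out. The test organism is a yeast strain with defined genetic alterations, cln2 rad14.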

[14] = NCI Yeast Anticancer Drug Screen. Data for the bub3 strain (AID 167); details: S. cerevisiae bub3 mutant strain, hits give high values
In short: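 Yeast carrying a defined mutation is treated with each compound, and growth is compared with that of vehicle-exposed cells to give inhibition.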

[15] = NCI Yeast Anticancer Drug Screen. Data for the wt2 strain (AID 169);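 further: 0% = growth of vehicle-treated yeast cultures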; details: S. cerevisiae wt2 strain growth inhibition, hits give high values
In short: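 Compound exposure of yeast; growth compared with vehicle controls; inhibition reported.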

[16] = at 5.0 µM (retest, dose inferred, filed as 0.5)
[17] = at 50.0 µM (retest, dose inferred, filed as 5.0)

Measured: growth inhibition

CC1OC(OC2CCCc3c(O)c4c(c(O)c32)C(=O)c2ccccc2C4=O)CC(N)C1O (centres undefined)
inactive: [1]; at 1.2 µM -11% | [1]; at 3.7 µM -6% | [1]; at 11.0 µM 16% | [2]; at 1.2 µM -12% | [2]; at 3.7 µM -7% | [2]; at 11.0 µM 34% | [3]; [16] 12% | [3]; at 50.0 µM 66.2% | [4]; at 1.2 µM -8% | [4]; at 3.7 µM 0% | [4]; at 11.0 µM 8%
active: [1]; at 33.0 µM 94% | [1]; at 100.0 µM 99% | [2]; at 33.0 µM 97% | [2]; at 100.0 µM 99% | [3]; [17] 99% | [4]; at 33.0 µM 90% | [4]; at 100.0 µM 99%

CCCCC1=NNC(=O)C1
inactive: [5]; at 1.2 µM 2% | [5]; at 3.7 µM 4% | [5]; at 11.0 µM 0% | [5]; at 33.0 µM 7% | [5]; at 100.0 µM 15% | [6]; at 1.2 µM 1% | [6]; at 3.7 µM 2% | [6]; at 11.0 µM 8% | [6]; at 33.0 µM 7% | [6]; at 100.0 µM 5% | [7]; at 1.2 µM -9% | [7]; at 3.7 µM -8% | [7]; at 11.0 µM -16% | [7]; at 33.0 µM -10% | [7]; at 100.0 µM -7% | [8]; at 1.2 µM 3% | [8]; at 3.7 µM -11% | [8]; [16] 45% | [8]; at 11.0 µM -6% | [8]; at 33.0 µM -11% | [8]; at 50.0 µM 3% | [8]; at 100.0 µM 9% | [9]; at 1.2 µM -7% | [9]; at 3.7 µM -5% | [9]; [16] 32% | [9]; at 11.0 µM -8% | [9]; at 33.0 µM -9% | [9]; [17] 57% | [9]; at 50.0 µM -3.3% | [9]; at 100.0 µM 5% | [10]; at 1.2 µM 6% | [10]; at 3.7 µM 11% | [10]; at 11.0 µM 9% | [10]; at 33.0 µM 13% | [10]; at 100.0 µM 18% | [11]; [16] 17% | [11]; [17] -26% | [12]; at 1.2 µM -43% | [12]; at 3.7 µM -48% | [12]; at 11.0 µM -52% | [12]; at 33.0 µM -70% | [12]; at 100.0 µM -28% | [13]; [16] 28% | [13]; [17] -56% | [13]; at 50.0 µM 52% | [14]; at 1.2 µM -4% | [14]; at 3.7 µM 0% | [14]; [16] 22% | [14]; at 11.0 µM -11% | [14]; at 33.0 µM 0% | [14]; [17] -26% | [14]; at 100.0 µM 7% | [15]; at 1.2 µM -40% | [15]; at 3.7 µM -45% | [15]; at 11.0 µM -64% | [15]; at 33.0 µM -52% | [15]; at 100.0 µM -66% | [1]; at 1.2 µM -11% | [1]; at 3.7 µM 1% | [1]; at 11.0 µM -7% | [1]; at 33.0 µM -10% | [1]; at 100.0 µM -18% | [2]; at 1.2 µM 10% | [2]; at 3.7 µM 12% | [2]; at 11.0 µM 0% | [2]; at 33.0 µM -22% | [2]; at 100.0 µM 5% | [3]; [16] 53% | [3]; [17] 69% | [3]; at 50.0 µM -34.6% | [4]; at 1.2 µM -10% | [4]; at 3.7 µM 1% | [4]; at 11.0 µM 0% | [4]; at 33.0 µM 1% | [4]; at 100.0 µM 24%
active: [8]; [17] 78% | [11]; at 50.0 µM 90% | [14]; at 50.0 µM 81.7%

Nc1ccc2c(c1)sc1ccccc12
inactive: [5]; at 1.2 µM -3% | [5]; at 3.7 µM 2% | [5]; at 11.0 µM 3% | [5]; at 33.0 µM 30% | [6]; at 1.2 µM -5% | [6]; at 3.7 µM -7% | [6]; at 11.0 µM -10% | [6]; at 33.0 µM -11% | [7]; at 1.2 µM 1% | [7]; at 3.7 µM 13% | [7]; at 11.0 µM 38% | [8]; at 1.2 µM -20% | [8]; at 3.7 µM -1% | [8]; [16] -153% | [8]; at 11.0 µM 9% | [8]; at 33.0 µM 46% | [8]; [17] 54% | [9]; at 1.2 µM 1% | [9]; at 3.7 µM 0% | [9]; [16] -52% | [9]; at 11.0 µM -6% | [9]; at 33.0 µM 4% | [9]; [17] -24% | [9]; at 50.0 µM 33% | [10]; at 1.2 µM -3% | [10]; at 3.7 µM -6% | [10]; at 11.0 µM -1% | [10]; at 33.0 µM 15% | [11]; [16] -68% | [11]; [17] 40% | [11]; at 50.0 µM 63.1% | [12]; at 1.2 µM -2% | [12]; at 3.7 µM -5% | [12]; at 11.0 µM -3% | [12]; at 33.0 µM -5% | [13]; [16] -60% | [13]; [17] -50% | [13]; at 50.0 µM -13.4% | [14]; at 1.2 µM -6% | [14]; at 3.7 µM -4% | [14]; [16] -59% | [14]; at 11.0 µM 3% | [14]; at 33.0 µM 18% | [14]; [17] 40% | [15]; at 1.2 µM -1% | [15]; at 3.7 µM -2% | [15]; at 11.0 µM -4% | [15]; at 33.0 µM 0% | [1]; at 1.2 µM 9% | [1]; at 3.7 µM -4% | [1]; at 11.0 µM -5% | [1]; at 33.0 µM 21% | [3]; [16] -122% | [3]; [17] 38% | [4]; at 1.2 µM 0% | [4]; at 3.7 µM 6% | [4]; at 11.0 µM 27% | [4]; at 33.0 µM 56%
active: [5]; at 100.0 µM 99% | [6]; at 100.0 µM 99% | [7]; at 33.0 µM 89% | [7]; at 100.0 µM 98% | [8]; at 50.0 µM 85.4% | [8]; at 100.0 µM 99% | [9]; at 100.0 µM 99% | [10]; at 100.0 µM 98% | [12]; at 100.0 µM 95% | [14]; at 50.0 µM 92.5% | [14]; at 100.0 µM 99% | [15]; at 100.0 µM 99% | [1]; at 100.0 µM 99% | [3]; at 50.0 µM 94.2% | [4]; at 100.0 µM 99%
